Measurements published in the supplement of paper PMC10498489.
In all, about 2,300 compounds went through this assay and about 330 (14%) showed activity. A selection follows. Values without a mark were called inactive.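 How the source made its calls: active = median modified Z-score above 1.96; inactive = 1.96 or below.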

Tested on: HepG2 Srxn1-GFP reporter cells (+30 nM CDDO-Me)
Assay: Srxn1-GFP intensity median modified Z-score relative to plate median; higher = stronger NRF2 / oxidative stress reporter activation, active = hit call of the paper
Conditions: 10 µM; exposure time: 24h
Summary of the method: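 Each value is the replicate median of a per-plate modified Z-score for GFP intensity in HepG2 Srxn1-GFP BAC reporter cells. The cells (20,000 per well, 96-well plates, three replicate plates) received compound at 10 μM together with an NRF2 activator at 30 nM for 24 h, in ≤0.1% DMSO. Cytoplasmic GFP was quantified per cell from confocal images of formaldehyde-fixed, Hoechst-stained cells, leaving out images with fewer than 100 cells, and scaling used 1.4826 × median absolute deviation.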

Point of comparison: `COc1ccc(-c2oc3cc(OC)c(OC)c(OC)c3c(=O)c2OC)cc1` [euspeclibcmpd1578], “Srxn1-GFP intensity median modified Z-score” value 0.25. Against it:
- O=C1O[C@H](C(O)CO)C(O)=C1O (some centres not stated) [euspeclibcmpd2046] — lower, -0.841
- CC(CCC(=O)O)C1CC[C@H]2C3[C@H](O)C[C@@H]4C[C@H](O)CCC4(C)[C@H]3C[C@H](O)C12C (some centres not stated) [euspeclibcmpd1325] — lower, -0.323
- CCC(C)C1NC(=O)C(CCN)NC(=O)C(NC(=O)C(CCN)NC(=O)C(NC(=O)C(CCN)NC(=O)CCCCC(C)C)C(C)O)CCNC(=O)C(C(C)O)NC(=O)C(CCN)NC(=O)C(CCN)NC(=O)C(C(C)CC)NC1=O (configuration not stated) [euspeclibcmpd887] — higher, 0.477
- CC(C)C1CC[C@@H](C)CC1=O (some centres not stated) [euspeclibcmpd1630] — lower, -0.168
- CC(=O)OCC(=O)[C@@]12OC3(CCCC3)O[C@@H]1CC1C3CC=C4CC(=O)C=C[C@]4(C)[C@@]3(F)[C@@H](O)C[C@@]12C (some centres not stated) [euspeclibcmpd606] — lower, -0.413
- CN[C@@H]1C(OC2[C@H](O[C@H]3[C@H](O)[C@@H](O)[C@H](N=C(N)N)[C@@H](O)[C@@H]3N=C(N)N)OC(C)[C@]2(O)CO)OC(CO)C(O)C1O (some centres not stated) [euspeclibcmpd500] — lower, 0.194
- CC(C)c1c(C(=O)Nc2ccccc2)c(-c2ccccc2)c(-c2ccc(F)cc2)n1CC[C@@H](O)C[C@@H](O)CC(=O)O [euspeclibcmpd2076] — lower, 0.0135
- CC(C)=c1nc(N(C)S(C)(=O)=O)nc(-c2ccc(F)cc2)c1=CC[C@@H](O)C[C@@H](O)CC(=O)O [euspeclibcmpd2132] — lower, 0.158
- CC1=C2CC(=O)C=C[C@]2(C)C2C(C1)C1CC[C@](O)(C(=O)COC(=O)CCC(=O)O)[C@@]1(C)C[C@@H]2O (some centres not stated) [euspeclibcmpd2224] — lower, -0.845
- Oc1cc2c(cc1O)=C1c3ccc(O)c(O)c3OCC1(O)C=2 (configuration not stated) [euspeclibcmpd1969] — lower, -0.521
- CC(CCC(=O)O)[C@H]1CCC2C3C(=O)C[C@@H]4CC(=O)CC[C@]4(C)C3CC(=O)[C@@]21C (some centres not stated) [euspeclibcmpd357] — lower, 0.217
- COc1cc(C)c(C(=O)O)c(O)c1 [euspeclibcmpd2356] — lower, -0.209
- CCCCCC(=O)Cc1cc(O)cc(O)c1C(=O)Oc1cc(CC(=O)CCCCC)c(C(=O)O)c(OC)c1 [euspeclibcmpd1619] — lower, -0.366
- COCC1(C)NC(=O)N(CCC(=O)Nc2cc(C)on2)C1=O (configuration not stated) — higher, 1.16
- COC(=O)C1=C(C)N=C(C)C(C(=O)OC(C)C)C1c1cccc2nonc12 (configuration not stated) [euspeclibcmpd996] — lower, -0.132
- CCOC(=O)C1=C(C)N=C(C)C(C(=O)OC)C1c1cccc([N+](=O)[O-])c1 (configuration not stated) [euspeclibcmpd494] — lower, 0.225
- Cc1cc(=NC(=O)C2C(=O)c3ccccc3S(=O)(=O)N2C)[nH]o1 (configuration not stated) [euspeclibcmpd552] — lower, -0.344
- CC1=c2c(C)c(O)c(C(=O)O)c(O)c2=CO[C@@H]1C [euspeclibcmpd1555] — higher, 1.14
- CCCC(C(N)=O)c1ccccc1 (configuration not stated) — higher, 1.53
- OCCN1C[C@@H](O)[C@@H](O)C(O)C1CO (some centres not stated) [euspeclibcmpd679] — higher, 0.73
- CC(=O)OCC(=O)C1CCC2C3CC=C4C[C@@H](O)CC[C@]4(C)C3CC[C@]12C (some centres not stated) [euspeclibcmpd1443] — lower, 0.217
- COC(=O)C[C@H]1C(C)(C)[C@@H](OC(C)=O)C2CC3=C4CC(=O)O[C@@H](c5ccoc5)[C@]4(C)CCC3[C@@]1(C)C2=O (some centres not stated) [euspeclibcmpd1559] — higher, 0.833
- COc1c(O)c(C)c(C=CC(C)=CCC=C(C)CCC=C(C)CCC=C(C)CCC=C(C)CCC=C(C)CCC=C(C)CCC=C(C)CCC=C(C)CCC=C(C)C)c(O)c1OC [euspeclibcmpd1853] — lower, -0.0742
- Oc1ccc(C(O)O)[nH]1 [euspeclibcmpd1237] — lower, -0.421
- CC(=O)OCC[N+](C)(C)C [euspeclibcmpd13] — lower, -0.276
- CC(C)=CCC=C(C)C=Cc1c(C)c(O)c2ccccc2c1O [euspeclibcmpd1484] — lower, -0.304
- CN1CCN(C2N=c3cc(Cl)ccc3=Nc3ccccc32)CC1 (configuration not stated) [euspeclibcmpd804] — higher, 0.387
- C#CCCCCCCCCCCCc1ccco1 [euspeclibcmpd2261] — lower, -0.224
- CCNCC(O)COc1ccc(CCOC)cc1 (configuration not stated) — higher, 1.2
- CCCCOc1ccc(CC(O)=NO)cc1 [euspeclibcmpd1071] — higher, 1.55
- CC(N=C(N=c1cc[nH]cc1)NC#N)C(C)(C)C (configuration not stated) [euspeclibcmpd960] — higher, 0.333
- COc1ccc(-c2oc3cc(OC)c(OC)c(OC)c3c(=O)c2OC)cc1OC [euspeclibcmpd1579] — higher, 0.934
- COc1ccc(-c2oc3c(CC=C(C)C)c(O[C@@H]4O[C@H](CO)[C@@H](O)[C@H](O)[C@H]4O)cc(O)c3c(=O)c2O[C@@H]2O[C@@H](C)[C@H](O)[C@@H](O)[C@H]2O)cc1 [euspeclibcmpd2338] — higher, 0.366
- COc1cc2oc3cc(OC)c(OC)c(C=CC(C)C)c3c(=O)c2c(O)c1CC=C(C)C [euspeclibcmpd1769] — lower, -0.34
- CC(C)=CCc1c(O)cc2oc(C)cc(=O)c2c1O [euspeclibcmpd1412] — higher, 1.94
- COc1cc(-c2coc3cc(O)c(OC)c(O)c3c2=O)cc(O)c1OC [euspeclibcmpd1394] — higher, 1.24
- C[C@@H]1CC2C3CC=C4CC(=O)C=C[C@]4(C)[C@@]3(F)[C@@H](O)C[C@]2(C)[C@@]1(O)C(=O)COP(=O)(O)O (some centres not stated) [euspeclibcmpd2420] — lower, -0.794
- CC[C@H]1OC(=O)C(C)[C@@H](O[C@H]2C[C@@](C)(OC)[C@@H](O)[C@H](C)O2)[C@H](C)[C@@H](O[C@@H]2O[C@H](C)C[C@H](N(C)C)[C@H]2O)[C@](C)(O)C[C@@H](C)[C@@H]2N[C@@H](COCCOC)O[C@H]([C@H]2C)[C@]1(C)O (some centres not stated) [euspeclibcmpd652] — lower, -0.125
- O=C(O)C1=C(CSc2nnnn2CS(=O)(=O)O)CSC2C(NC(=O)C(O)c3ccccc3)C(=O)N12 (configuration not stated) [euspeclibcmpd2255] — lower, 0.114
- NC(C=O)C(O)NNCc1ccc(O)c(O)c1O (configuration not stated) [euspeclibcmpd32] — lower, -0.0581
- C[C@@H]1CC2C3CC(F)=C4CC(=O)C=C[C@]4(C)[C@@]3(F)[C@@H](O)C[C@]2(C)[C@@]1(O)C(=O)CO (some centres not stated) [euspeclibcmpd415] — lower, -0.177
- CC(C)=CC1C(C(=O)O)C1(C)C (configuration not stated) [euspeclibcmpd2019] — higher, 0.889
- O=c1c(O)c(-c2ccc(O)cc2O)oc2cc(O)cc(O)c12 [euspeclibcmpd1432] — lower, -0.493
- C[C@H](CCC(=O)O)[C@H]1CCC2C3C(CC[C@@]21C)[C@@]1(C)CC[C@@H](O)C[C@H]1C[C@@H]3O (some centres not stated) [euspeclibcmpd2109] — lower, -0.352
- COc1ccc(CC(=O)c2ccc(O)cc2O)cc1 [euspeclibcmpd1699] — higher, 1.77
- COc1ccc(SCC(=O)c2ccc(O)cc2O)cc1 — higher, 1.51
- CC(=O)C1CCC2C3CC=C4C[C@@H](OC(=O)CCC(=O)O)CC[C@]4(C)C3CC[C@]12C (some centres not stated) [euspeclibcmpd854] — higher, 1.01
- CCC(C)C(=O)O[C@H]1C[C@H](O)C=C2C=C[C@H](C)[C@H](CC[C@@H](O)C[C@@H](O)CC(=O)O)C21 (some centres not stated) [euspeclibcmpd2392] — lower, -0.0232

With `CC(C)n1c(C=CC(O)CC(O)CC(=O)O)c(-c2ccc(F)cc2)c2ccccc21` (configuration not stated) [euspeclibcmpd1968] the “Srxn1-GFP intensity median modified Z-score” value was 3.35 (active).
With `CCCCCc1c2c(cc(O)c1C(=O)O)OC(=O)c1c(cc(OC)cc1C(=O)CCCC)O2` [euspeclibcmpd1731] the “Srxn1-GFP intensity median modified Z-score” value was 4.46 (active).
For `CCOC(=O)C1=C(COCCN)N=C(C)C(C(=O)OC)C1c1ccccc1Cl` (configuration not stated) [euspeclibcmpd713], the “Srxn1-GFP intensity median modified Z-score” value was 22.6 (active).
`COc1c(C/C=C(\C)CCC(=O)O)c(O)c2c(O)occ2c1C` [euspeclibcmpd334] was tested, and the “Srxn1-GFP intensity median modified Z-score” value was 11.8 (active).
In the case of `COc1c(C/C=C(\C)CCC(=O)OCCN2CCOCC2)c(O)c2c(O)occ2c1C` [euspeclibcmpd688], the “Srxn1-GFP intensity median modified Z-score” value is reported as 5.22 (active).
`CCCCCCCCCc1ccc(OCCOCCOCCOCCOCCOCCOCCOCCOCCO)cc1` [euspeclibcmpd736] was tested, and the “Srxn1-GFP intensity median modified Z-score” value was 18.5 (active).
`COc1cc2oc3cc(OC)c(OC)c(CC=C(C)C)c3c(=O)c2c(OC)c1CC=C(C)C` [euspeclibcmpd1951] was tested, and the “Srxn1-GFP intensity median modified Z-score” value was 13.2 (active).
For `COc1cc(O)c2c(=O)cc(C)oc2c1CC=C(C)C` [euspeclibcmpd1598], the “Srxn1-GFP intensity median modified Z-score” value was 2.54 (active).
In the case of `COc1c(O)cc2oc3cc(O)c(CC=C(C)C)c(O)c3c(=O)c2c1C=CC(C)C` [euspeclibcmpd1547], the “Srxn1-GFP intensity median modified Z-score” value is reported as 34.4 (active).
In the case of `CC(C)=CC1C(CO)C1(C)C` (configuration not stated) [euspeclibcmpd1789], the “Srxn1-GFP intensity median modified Z-score” value is reported as 2.3 (active).
For `COc1ccc(C(C)C(=O)c2ccc(O)cc2O)cc1` (configuration not stated) [euspeclibcmpd1599], the “Srxn1-GFP intensity median modified Z-score” value was 3.33 (active).
`C[C@@H]1CC[C@H]2[C@@H](C)C(O)O[C@@H]3O[C@]4(C)CC[C@@H]1[C@]32OO4` (some centres not stated) [euspeclibcmpd1251] was tested, and the “Srxn1-GFP intensity median modified Z-score” value was 3.33 (active).
`C[C@H]1[C@H](OC(=O)CCC(=O)O)O[C@@H]2O[C@]3(C)CC[C@H]4[C@H](C)CC[C@@H]1[C@@]24OO3` [euspeclibcmpd985] was tested, and the “Srxn1-GFP intensity median modified Z-score” value was 11 (active).
